{"source": "the supplement of paper PMC6897291", "system": "U-2932", "assay": "growth inhibition by drug alone (1 - RLU/untreated control) (fraction); higher = stronger inhibition", "conditions": "177Lu-lilotomab satetraxetan 0 ug/ml", "experimental": "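U-2932 ABC-DLBCL cells were pretreated or not for 18 h with 1 ug/ml 177Lu-lilotomab satetraxetan (600 MBq/mg), washed and seeded (3000 cells/well) on 384-well plates pre-printed with the Selleck Cambridge Cancer Compound library. Viability was read by RealTime-Glo luminescence on days 3-6 after seeding. Effect = 1 - RLU/mean RLU of the 48 untreated no-drug control wells per plate; Bliss score = (M-E)/(1-Fa), with E the expected Bliss-additive effect.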", "note": "Structures can show the parent of a compound that is named as a salt.", "data": [{"smiles": "C[N+](C)([O-])CCNc1ccc(NCC[N+](C)(C)[O-])c2c1C(=O)c1c(O)ccc(O)c1C2=O", "note": "[Banoxantrone dihydrochloride]", "values": [{"measurement": "growth inhibition by drug alone", "setting": "10 nM, time (day): 3", "result": -0.0281}, {"measurement": "growth inhibition by drug alone", "setting": "10 nM, time (day): 4", "result": -0.0255}, {"measurement": "growth inhibition by drug alone", "setting": "10 nM, time (day): 5", "result": -0.149}, {"measurement": "growth inhibition by drug alone", "setting": "10 nM, time (day): 6", "result": -0.168}, {"measurement": "growth inhibition by drug alone", "setting": "1000 nM, time (day): 3", "result": -0.0598}, {"measurement": "growth inhibition by drug alone", "setting": "1000 nM, time (day): 4", "result": -0.0493}, {"measurement": "growth inhibition by drug alone", "setting": "1000 nM, time (day): 5", "result": -0.082}, {"measurement": "growth inhibition by drug alone", "setting": "1000 nM, time (day): 6", "result": -0.106}]}, {"smiles": "CN(C)c1nc(N(C)C)nc(N(C)C)n1", "note": "[Altretamine (Hexalen)]", "values": [{"measurement": "growth inhibition by drug alone", "setting": "10 nM, time (day): 3", "result": -0.0883}, {"measurement": "growth inhibition by drug alone", "setting": "10 nM, time (day): 4", "result": -0.0905}, {"measurement": "growth inhibition by drug alone", "setting": "10 nM, time (day): 5", "result": -0.0583}, {"measurement": "growth inhibition by drug alone", "setting": "10 nM, time (day): 6", "result": -0.058}, {"measurement": "growth inhibition by drug alone", "setting": "1000 nM, time (day): 3", "result": -0.122}, {"measurement": "growth inhibition by drug alone", "setting": "1000 nM, time (day): 4", "result": -0.0758}, {"measurement": "growth inhibition by drug alone", "setting": "1000 nM, time (day): 5", "result": -0.114}, {"measurement": "growth inhibition by drug alone", "setting": "1000 nM, time (day): 6", "result": 0.0216}]}, {"smiles": "CCCCCCCc1ccc(CCc2cccc(O)c2C(=O)O)cc1", "values": [{"measurement": "growth inhibition by drug alone", "setting": "10 nM, time (day): 3", "result": -0.00199}, {"measurement": "growth inhibition by drug alone", "setting": "10 nM, time (day): 4", "result": -0.0102}, {"measurement": "growth inhibition by drug alone", "setting": "10 nM, time (day): 5", "result": -0.0455}, {"measurement": "growth inhibition by drug alone", "setting": "10 nM, time (day): 6", "result": -0.106}, {"measurement": "growth inhibition by drug alone", "setting": "1000 nM, time (day): 3", "result": 0.0439}, {"measurement": "growth inhibition by drug alone", "setting": "1000 nM, time (day): 4", "result": 0.0243}, {"measurement": "growth inhibition by drug alone", "setting": "1000 nM, time (day): 5", "result": -0.0103}, {"measurement": "growth inhibition by drug alone", "setting": "1000 nM, time (day): 6", "result": 0.0409}]}, {"smiles": "C#CCN(C)CC1=Cc2ccccc2Oc2ccccc21", "values": [{"measurement": "growth inhibition by drug alone", "setting": "10 nM, time (day): 3", "result": 0.0712}, {"measurement": "growth inhibition by drug alone", "setting": "10 nM, time (day): 4", "result": 0.0296}, {"measurement": "growth inhibition by drug alone", "setting": "10 nM, time (day): 5", "result": -0.0381}, {"measurement": "growth inhibition by drug alone", "setting": "10 nM, time (day): 6", "result": -0.0948}, {"measurement": "growth inhibition by drug alone", "setting": "1000 nM, time (day): 3", "result": 0.056}, {"measurement": "growth inhibition by drug alone", "setting": "1000 nM, time (day): 4", "result": 0.0596}, {"measurement": "growth inhibition by drug alone", "setting": "1000 nM, time (day): 5", "result": 0.000991}, {"measurement": "growth inhibition by drug alone", "setting": "1000 nM, time (day): 6", "result": 0.0366}]}, {"smiles": "Nc1nc(Cl)nc2c1ncn2[C@H]1C[C@H](O)[C@@H](CO)O1", "note": "[Cladribine]", "values": [{"measurement": "growth inhibition by drug alone", "setting": "10 nM, time (day): 3", "result": -0.0123}, {"measurement": "growth inhibition by drug alone", "setting": "10 nM, time (day): 4", "result": -0.0135}, {"measurement": "growth inhibition by drug alone", "setting": "10 nM, time (day): 5", "result": -0.0163}, {"measurement": "growth inhibition by drug alone", "setting": "10 nM, time (day): 6", "result": 0.0971}, {"measurement": "growth inhibition by drug alone", "setting": "1000 nM, time (day): 3", "result": 0.943}, {"measurement": "growth inhibition by drug alone", "setting": "1000 nM, time (day): 4", "result": 0.966}, {"measurement": "growth inhibition by drug alone", "setting": "1000 nM, time (day): 5", "result": 0.98}, {"measurement": "growth inhibition by drug alone", "setting": "1000 nM, time (day): 6", "result": 0.987}]}]}
